A selection: hits, their analogues and other compounds. The true share with any hit is near 1.3%.
COUP-TFII inh: NR2F2 transcriptional activity inhibitors, primary screen, cell-based, luciferase reporter, HEK293T, luminescence; hit rate 0.7% among 370,000; HEK293T NGFI-A luciferase reporter; inhibition, % at 8.6 µM;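 active = inhibition above a per-plate cutoff, mean inhibition of test wells between control levels plus 3 SD, cut at about 38% in these data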;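 also: cells cotransfected with COUP-TFII expression vector driving the NGFI-A reporter; 0% = median of COUP-TF2 test wells and 100% = reporter-only cells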
SRC3 inh: SRC3 coactivator transcriptional activity inhibitors, primary screen, cell-based, luminescence; Nuclear receptor coactivator 3 (Homo sapiens), Q9Y6Q9; HEK293 GAL4-SRC3 luciferase reporter; inhibition, % at 3.6 µM; hit rate 0.17% among 360,000;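 active = inhibition above a per-campaign cutoff, the mean of all compounds plus 3 SD, cut at about 60% in these data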;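 also: 0% = DMSO-treated cells and 100% = gossypol-treated cells at 36 µM; higher means less SRC3-driven luciferase light from the GAL4 reporter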
Gli-Sufu antag: Gli-Sufu pathway antagonists, primary screen, luciferase luminescence, Sufu-KO-LIGHT cells, uHTS | Sufu-KO-LIGHT fibroblasts, Gli luciferase reporter luminescence | inhibition, % at 5 µM | hit rate 0.74% among 340,000 | AID 588413, 2011;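 active = inhibition above about 55%, limit read from the data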;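 also: 0% = DMSO-treated cells and 100% = wells with medium but no cells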
SRC1 inh: SRC1 coactivator transcriptional activity inhibitors, primary screen, cell-based, luminescence; Nuclear receptor coactivator 1 (Homo sapiens), Q15788; HEK293 GAL4-SRC1 luciferase reporter; inhibition, % at 3.6 µM; hit rate 0.12% among 360,000;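 active = inhibition above the campaign mean plus 3 SD, with each screening campaign given its own cutoff, cut at about 60% in these data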;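 also: 0% = DMSO treated cells and 100% = gossypol at 36 µM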
SRC2 inh: inhibition of GAL4-SRC2 driven luciferase reporter, primary screen, SRC2 inhibitor project, cell-based, luminescence; Nuclear receptor coactivator 2 (Homo sapiens), Q15596; HEK293 GAL4-SRC2 luciferase reporter; inhibition, % at 9 µM; hit rate 0.17% among 370,000; AID 651957, 2012;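 active = inhibition above the mean inhibition of all tested compounds plus 3 SD, set per campaign, cut at about 52% in these data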;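 also: 0% = DMSO treated cells and 100% = cells given Gossypol at 36 µM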
Target sequence (Q15596 whole entry, looked up, the tested form may be a part): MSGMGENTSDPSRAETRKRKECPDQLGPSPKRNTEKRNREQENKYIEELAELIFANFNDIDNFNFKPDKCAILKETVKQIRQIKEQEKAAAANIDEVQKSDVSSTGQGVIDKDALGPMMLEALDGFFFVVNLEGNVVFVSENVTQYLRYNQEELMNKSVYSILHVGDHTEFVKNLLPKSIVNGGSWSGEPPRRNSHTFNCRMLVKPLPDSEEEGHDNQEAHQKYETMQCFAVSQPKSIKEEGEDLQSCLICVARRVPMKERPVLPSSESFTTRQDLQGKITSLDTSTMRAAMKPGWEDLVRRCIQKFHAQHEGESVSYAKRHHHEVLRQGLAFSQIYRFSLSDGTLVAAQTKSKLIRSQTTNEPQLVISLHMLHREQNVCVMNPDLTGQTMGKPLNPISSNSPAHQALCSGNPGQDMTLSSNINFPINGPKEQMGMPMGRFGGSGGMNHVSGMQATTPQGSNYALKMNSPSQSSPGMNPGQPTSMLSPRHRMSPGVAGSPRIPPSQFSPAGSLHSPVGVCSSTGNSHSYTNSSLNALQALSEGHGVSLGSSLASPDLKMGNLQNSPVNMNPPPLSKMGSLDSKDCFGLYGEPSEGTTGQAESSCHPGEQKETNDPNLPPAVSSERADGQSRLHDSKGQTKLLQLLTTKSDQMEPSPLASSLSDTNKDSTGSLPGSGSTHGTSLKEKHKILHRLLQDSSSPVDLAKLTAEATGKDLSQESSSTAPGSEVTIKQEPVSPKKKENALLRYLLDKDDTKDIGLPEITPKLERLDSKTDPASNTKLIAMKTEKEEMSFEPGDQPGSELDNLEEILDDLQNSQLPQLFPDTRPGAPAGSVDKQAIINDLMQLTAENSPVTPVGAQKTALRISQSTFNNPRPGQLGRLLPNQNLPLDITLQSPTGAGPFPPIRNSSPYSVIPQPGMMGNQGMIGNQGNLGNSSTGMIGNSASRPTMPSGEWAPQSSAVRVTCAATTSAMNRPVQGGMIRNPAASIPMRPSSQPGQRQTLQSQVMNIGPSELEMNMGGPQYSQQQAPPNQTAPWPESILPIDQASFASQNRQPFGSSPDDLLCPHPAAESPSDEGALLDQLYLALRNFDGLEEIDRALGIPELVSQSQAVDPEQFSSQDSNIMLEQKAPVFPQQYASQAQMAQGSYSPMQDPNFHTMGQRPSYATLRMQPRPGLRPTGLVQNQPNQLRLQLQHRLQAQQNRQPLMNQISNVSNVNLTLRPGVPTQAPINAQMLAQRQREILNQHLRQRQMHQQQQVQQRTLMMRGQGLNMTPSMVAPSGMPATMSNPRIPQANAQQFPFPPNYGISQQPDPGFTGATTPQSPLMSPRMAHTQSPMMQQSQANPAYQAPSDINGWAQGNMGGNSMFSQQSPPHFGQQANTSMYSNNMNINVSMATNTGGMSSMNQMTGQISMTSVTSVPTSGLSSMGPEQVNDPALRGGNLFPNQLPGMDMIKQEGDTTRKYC
LRH-1 inv ag: LRH-1 (NR5A2) inverse agonists, primary screen, cell-based, luminescence, HEK293T, StAR-luciferase reporter; Nuclear receptor subfamily 5 group A member 2 (Homo sapiens), O00482; LRH-1 transfected, 24 h; inhibition, % at 3.6 µM; hit rate 0.13% among 360,000;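 active = inhibition above the mean inhibition of all tested compounds plus 3 SD, cut at about 73% in these data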;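 also: 0% = DMSO wells and 100% = reporter-only cells lacking LRH-1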
Gli-Sufu confirm: Gli-SUFU pathway antagonists, confirmation, single concentration, luciferase luminescence, Sufu-KO-LIGHT cells. shares compounds with Gli-Sufu antag. Gli luciferase reporter. inhibition, % at 5 µM. hit rate 40% among 2,500;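 active = mean inhibition at 5 µM reaching about 45%, limit read from the data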;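 also: plate controls were DMSO-treated cells for no effect and wells lacking cells for full effect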
SufuKO cytotox: cytotoxicity in Sufu-KO-LIGHT cells, confirmation, cytotoxicity control for Gli-SUFU antagonist project, cell-based, ATP luminescence, single concentration | shares compounds with Gli-Sufu antag | cytotoxicity, % at 5 µM | hit rate 32% among 2,500;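 active = mean cytotoxicity at 5 µM above about 25%, limit read from the data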;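 also: cells exposed to compound overnight for roughly 16 to 18 hours; plate controls were DMSO wells with cells for no effect and medium without cells for full effect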
Wnt3a cs: Wnt3a reporter signal inhibition, confirmation, counter-screen for Gli-SUFU antagonist project, Wnt-LIGHT cells, luminescence, single concentration; shares compounds with Gli-Sufu antag; Wnt3a-driven luciferase reporter; inhibition, % at 6.25 µM; hit rate 20% among 2,500;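 active = mean inhibition above about 25%, limit read from the data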
The depositor's hits bear a star; nt = not tested or not shown.

SMILES | COUP-TFII inh | SRC3 inh | Gli-Sufu antag | SRC1 inh | SRC2 inh | LRH-1 inv ag | Gli-Sufu confirm | SufuKO cytotox | Wnt3a cs
N#C/C(=C/c1ccc(-c2ccc([N+](=O)[O-])cc2)o1)C(=O)Nc1nc(-c2cccs2)cs1 | -5.5 | -3.0 | 72.3* | 1.0 | -12.8 | 14.9 | 83.8* | 6.0 | 32.8*
Cc1ccc(S(=O)(=O)N(C)C)cc1NC(=S)NC(C)CCC(C)C (stereo unspecified) | 4.2 | 6.7 | 56.0* | 13.3 | -3.6 | -11.8 | 20.2 | 19.8 | -64.4
O=C(Oc1c(CN2CCOCC2)cc(Cl)c2cccnc12)c1ccccc1 | -7.5 | 23.1 | 74.8* | 10.0 | 14.4 | -1.6 | 26.5 | 32.0* | -7.0
COc1cc(C(C#N)N2CCCCC2)ccc1O (stereo unspecified) | 6.8 | -18.2 | 0.5 | -17.8 | 10.3 | 26.0 | nt | nt | nt
COc1ccc(C(CNC(=O)c2ccc(Cl)c(S(=O)(=O)N3CCCC3)c2)N2CCCC2)cc1 (stereo unspecified) | -10.6 | 3.4 | 17.5 | 2.1 | -7.6 | 8.1 | nt | nt | nt
COc1ccc2c(c1)C(C)=CC(C)(C)N2S(=O)(=O)c1ccc(C)cc1 | -67.1 | 7.1 | 67.3* | -31.9 | -11.3 | 21.3 | 55.6* | 58.0* | 30.1*
Cc1ccccc1NC(=O)NCCc1ccc(Cl)cc1 | 18.8 | -6.8 | -8.0 | -8.7 | -30.9 | -5.0 | nt | nt | nt
CCOC(=O)[C@]12CCCCC/C=C\1N(CCc1ccc(Cl)cc1)C(=O)[C@H]2CC(=O)NCCC(C)C | -7.5 | nt | nt | nt | 10.6 | nt | nt | nt | nt
COC(=O)[C@]12C[C@H](CC(=O)NCCC(C)C)C(=O)N(Cc3ccco3)C1=C[C@H](C(C)(C)C)O[C@@H]2C | -9.9 | nt | nt | nt | -8.0 | nt | nt | nt | nt
O=c1[nH]c(Nc2nc3ccccc3o2)nc2c1CCCC2 | -14.4 | -84.3 | 61.8* | -89.2 | -20.8 | -144.0 | 63.6* | 38.6* | 44.0*
O=C(c1ccc2c(=O)n(C3CCCC3)c(=S)[nH]c2c1)N1CCCCCC1 | 6.6 | 4.5 | 56.9* | -26.5 | -10.8 | 3.0 | 51.4* | 34.6* | -24.4
COC(=O)C[C@H]1CC[C@H]2[C@H](COc3ccc(NC(=O)c4cccs4)cc3C(=O)N2C)O1 | 0.9 | nt | nt | nt | 14.7 | nt | nt | nt | nt
COC(=O)c1cnc(Oc2ccc(NC(=O)NC(=O)c3c(OC)cccc3OC)cc2)cc1C(F)(F)F | 18.3 | -20.9 | 51.7 | 2.1 | 11.5 | 8.4 | 53.4* | 58.2* | -31.2
Cc1ccc(-n2c(SCC(=O)Nc3ccc4cn[nH]c4c3)nnc2-c2ccccc2)cc1 | 6.9 | nt | nt | nt | 10.5 | nt | nt | nt | nt
Cc1[nH]n(-c2ccccc2)c(=O)c1N=Nc1ccccc1O | 25.4 | 25.3 | 54.7 | -3.9 | 10.3 | 19.0 | 55.1* | 34.0* | 74.3*
CCCCCCCCN1C(=O)[C@@H](CC(=O)NCc2ccccc2)C[C@@]2(C(=O)OC)C1=C[C@H](C(C)C)O[C@@H]2C1CC1 | 11.9 | nt | nt | nt | 14.3 | nt | nt | nt | nt
C=C1[C@@H](CCO)N(S(=O)C(C)(C)C)C[C@@H]1C (stereo partly specified) | -8.1 | nt | nt | nt | -1.1 | nt | nt | nt | nt
CC(Nn1cnnc1)c1cc(Cl)ccc1O (stereo unspecified) | 5.2 | 19.5 | 97.6* | 5.5 | 2.3 | -7.4 | 18.8 | 17.8 | 1.2
Cc1ccccc1CN1CCCCC(NC(=O)C2CCCCC2)C1=O (stereo unspecified) | -4.9 | nt | nt | nt | -4.6 | nt | nt | nt | nt
CCOC(=O)N1CCN(C(=O)C[C@H]2C[C@@]3(C(=O)OC)C(=C[C@H](C(C)(C)C)O[C@@H]3C)N(Cc3ccc4c(c3)OCO4)C2=O)CC1 | 1.9 | nt | nt | nt | 0.3 | nt | nt | nt | nt
COc1ccccc1CNc1nc(NCc2cccs2)nc2ccsc12 | 18.1 | -8.6 | nt | -12.3 | 4.2 | 22.4 | nt | nt | nt
